Several values for one entry are separate records, joined by “and”; a condition that tells them apart may be missing. Identical values can stand only once. Unmarked numbers belong to inactive results. Results filed as inconclusive are left out. Activity calls are given as the source filed them. Unless noted, the call rests on the fitted dose curve; in most records, active means well fitted curve in the direction sought with a large enough effect; inconclusive means small, poorly fitted or top-dose-only effect, or another doubt; inactive means no such curve, though single readings can be large; an effect the other way counts as inactive or inconclusive.

This note sets out measurements from PubChem BioAssay (NCATS).

Assay [1] concerns WaGa. Description: qHTS assay to identify novel small-molecules to repurpose for Merkel cell carcinoma treatment (AID 1296009). Further: nearly all actives have a fitted effect of over 60% in size. Further: potency means the concentration at half of the fitted maximal effect. The following applies: MCC and control cell lines, CellTiter-Glo viability, 72 h; series mostly up to 46 µM. In outline:
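Cell viability measured by CellTiter-Glo following 72 hr compound treatment at 37 degree celsius, with NPC and MIPE libraries tested in 8- and 11-point concentration series.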

Assay [2] concerns C33A. The assay can be described thus: Primary qHTS to identify gynecologic anti-cancer compounds using libraries of approved drugs and bioactive compounds (AID 1345084). Further: nearly all actives have a fitted effect of over 55% in size. Further: potency means the concentration at half of the fitted maximal effect. The following applies: Gynecologic cancer cell panel viability, ATPlite luminescence, 48 h; series mostly up to 57.5 µM. In outline:
(§1)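 Cell viability after 48 h drug treatment, ATPlite luminescence readout; five doses.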

In assay [3] the test system is CAOV3. Described as above. The following applies: Gynecologic cancer cell panel viability, ATPlite luminescence, 48 h; series mostly up to 57.5 µM. In a few lines: as §1
In assay [4] the test system is CASKI. Described as above. The following applies: Gynecologic cancer cell panel viability, ATPlite luminescence, 48 h; series mostly up to 57.5 µM. In outline: as §1
Assay [5] has as its system Es-2. The description is as above. The following applies: Gynecologic cancer cell panel viability, ATPlite luminescence, 48 h; series mostly up to 57.5 µM. In a few lines: as §1
Assay [6] concerns HeLa. The assay is described as above. The following applies: Gynecologic cancer cell panel viability, ATPlite luminescence, 48 h; series mostly up to 57.5 µM. In outline: as §1
The subject of assay [7] is Hek293T. The description is as above. The following applies: Gynecologic cancer cell panel viability, ATPlite luminescence, 48 h, control line for the selectivity index; series mostly up to 57.5 µM. In a few lines:
as §1

Assay [8] relates to JEG-3. The assay is described as above. The following applies: Gynecologic cancer cell panel viability, ATPlite luminescence, 48 h; series mostly up to 57.5 µM. In a few lines: as §1
Assay [9] deals with OV90. The assay is described as above. The following applies: Gynecologic cancer cell panel viability, ATPlite luminescence, 48 h; series mostly up to 57.5 µM. In a few lines: as §1
Assay [10] deals with PA-1. The description is as above. The following applies: Gynecologic cancer cell panel viability, ATPlite luminescence, 48 h; series mostly up to 57.5 µM. In outline: as §1
Assay [11] concerns SKOV3. The description is as above. The following applies: Gynecologic cancer cell panel viability, ATPlite luminescence, 48 h; series mostly up to 57.5 µM. In a few lines: as §1
Assay [12] has as its system Tov-21-G. The description is as above. The following applies: Gynecologic cancer cell panel viability, ATPlite luminescence, 48 h; series mostly up to 57.5 µM. In outline:
as §1

Assay [13] relates to Tov112D. Described as above. The following applies: Gynecologic cancer cell panel viability, ATPlite luminescence, 48 h; series mostly up to 57.5 µM. In outline: as §1
A short description of assay [14]: Drug repurposing screens with cells derived from glioblastoma tumor samples (AID 1345199). Further: nearly all actives have a fitted effect of over 40% in size. Further: potency means the concentration at half of the fitted maximal effect. The following applies: GBM patient neurospheres viability, ATP luminescence, 48 h; Potency: tumour line A unless noted; series mostly up to 45.9 µM. In a few lines:
(§2)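 Primary testing used CD133+ neurospheres from four GBM patients, seven concentrations, 48 h exposure and ATP-based viability; confirmation added three slower-growing patient lines.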

Assay [15] has as its system astro. The assay is described as above. The following applies: viability, ATP luminescence, 48 h; series mostly up to 45.9 µM. In outline:
as §2

Assay [16] concerns the target Nuclear receptor subfamily 1 group I member 2 (Rattus norvegicus) (UniProt Q9R1A7). The assay can be described thus: qHTS assay for small molecule activators of the rat pregnane X receptor (rPXR) signaling pathway (AID 651751; call rule not given here; further: 0% is about no effect). The following applies: rPXR reporter cells, luciferase (One-Glo), 24 h.
Assay [17] is described as follows: qHTS assay for small molecule activators of the human pregnane X receptor (PXR) signaling pathway (AID 720659; call rule not given here; further: 0% is about no effect).

Sequence of Nuclear receptor subfamily 1 group I member 2 (Rattus norvegicus) (Q9R1A7 whole entry, looked up): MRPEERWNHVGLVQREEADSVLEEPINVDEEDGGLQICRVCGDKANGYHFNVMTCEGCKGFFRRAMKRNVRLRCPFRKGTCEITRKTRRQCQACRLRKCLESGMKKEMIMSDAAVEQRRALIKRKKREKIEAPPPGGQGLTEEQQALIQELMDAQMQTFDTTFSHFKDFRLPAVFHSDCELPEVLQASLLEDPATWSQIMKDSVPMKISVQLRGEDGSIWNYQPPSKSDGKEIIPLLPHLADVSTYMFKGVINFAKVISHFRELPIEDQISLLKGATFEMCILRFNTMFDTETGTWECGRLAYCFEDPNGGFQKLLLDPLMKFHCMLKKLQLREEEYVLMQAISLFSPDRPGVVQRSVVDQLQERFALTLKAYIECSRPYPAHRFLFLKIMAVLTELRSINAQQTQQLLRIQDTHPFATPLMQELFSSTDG

Regarding `COC(=O)c1cncn1C(C)c1ccccc1` (configuration not stated), the Potency result in assay [1], in assay [2], in assay [3], in assay [4], in assay [5] and in assay [6] was “inactive” each time. Besides, the Potency entry in assay [7], in assay [8], in assay [9], in assay [10], in assay [11] and in assay [12] was “inactive” throughout. Besides, the Potency result in assay [13], in assay [14] and in [15] was “inactive” in each case.
Turning to `CS(=O)(=O)c1ccc(C(=O)C2C(=O)CCCC2=O)c([N+](=O)[O-])c1`, the Potency result in [1], in [2], in [3], in assay [4], in assay [5] and in assay [6] was “inactive” throughout. Also, the Potency result in assay [7], in assay [8], in [9], in assay [10], in assay [11] and in assay [12] was “inactive” throughout. The Potency entry in assay [13], in [14] and in assay [15] was “inactive” each time. Further, the max response in assay [16] was 1.13%.
For the molecule `O=S(=O)(O)C(F)(F)C(F)(F)C(F)(F)C(F)(F)F`, the Potency result in assay [1], in assay [2], in assay [3], in assay [4], in assay [5] and in assay [6] was “inactive” in each case. The Potency result in [7], in assay [8], in assay [9], in assay [10], in assay [11] and in assay [12] was “inactive” in each case. Further, the Potency entry in [13], in [14] and in assay [15] was “inactive” throughout. The max response in [16] is -0.463% and -1.11%.
Take `C1CCC(NC2CCCCC2)CC1`: the Potency result in [1], in assay [2], in assay [3], in assay [4], in [5] and in assay [6] was “inactive” throughout. Also, the Potency result in assay [7], in assay [8], in [9], in [10], in assay [11] and in assay [12] was “inactive” each time. Also, the Potency result in [13], in assay [14] and in assay [15] was “inactive” throughout. Moreover, the max response in assay [16] is -4% and -4.51% and -0.383%. For the same molecule, the molecule was classed as inactive in assay [17].
Take `CC(C)N(CCNC(=O)CN1CCCC1=O)C(C)C`: the Potency entry in [1], in assay [2], in [3], in assay [4], in [5] and in [6] was “inactive” each time. For the same molecule, the Potency entry in assay [7], in [8], in assay [9], in assay [10], in [12] and in assay [13] was “inactive” throughout.
For the molecule `CC(=O)[O][Hg][c]1ccccc1`, the Potency in assay [1] was 0.473 µM (active); in assay [2], 5.62 µM (active); in assay [3], 3.55 µM (active); in assay [4] it was 4.47 µM (active); in [5], 6.31 µM (active); in [6] it was 14.1 µM (active). For the same molecule, the Potency in [7] was 7.08 µM (active); in assay [8], 5.01 µM (active); in [9] it was 12.6 µM (active); in assay [10], 3.16 µM (active); in assay [11], 3.55 µM (active); in assay [12], 2.51 µM (active). Besides, the Potency is 5.01 µM (active) in [13] and 1.26 µM (active) in [15].
With `CCCCOC(=O)c1ccccc1C(=O)OCc1ccccc1`, the Potency entry in assay [1], in [2], in assay [3], in assay [4], in assay [5] and in assay [6] was “inactive” throughout. For the same molecule, the Potency result in assay [7], in assay [8], in assay [10], in [12], in [13] and in [14] was “inactive” each time. In assay [15], the Potency result was “inactive”. In addition, in assay [16], the max response is 7.11% and 9.37%.
Regarding `Cc1cc(O)ccc1Cl`, the Potency result in [1], in assay [2], in [3], in assay [4], in [5] and in [6] was “inactive” each time. Further, the Potency entry in assay [7], in [8], in assay [10], in assay [11], in assay [12] and in assay [13] was “inactive” each time. Also, the Potency entry in assay [14] and in assay [15] was “inactive” in each case. Moreover, the max response in assay [16] is -6.09%. In addition, the result in [17] was inactive.
Regarding `O=C(N[C@@H](COc1ccc2[nH]c(=O)[nH]c2c1)c1ccccc1)c1cccn(Cc2ccc(F)c(F)c2)c1=O`, the Potency entry in [1], in [2], in assay [3], in [4], in [5] and in [6] was “inactive” in each case. In addition, the Potency result in assay [7], in [8], in assay [9], in assay [10], in assay [12] and in assay [13] was “inactive” in each case.
For `OCCCBr`, the Potency result in [1], in [2], in assay [3], in [4], in assay [5] and in [6] was “inactive” in each case. The Potency result in [7], in [8], in assay [9], in assay [12], in [13] and in [14] was “inactive” in each case. Also, the Potency entry in [15] was “inactive”. Also, the max response in assay [16] was -2.6%. Also, the molecule was called inactive in [17].
Consider `O=[N+]([O-])c1ccc([As](=O)(O)O)cc1`, for which the Potency result in [1], in assay [2], in assay [3], in [4], in [5] and in [6] was “inactive” each time. The Potency entry in assay [7], in assay [8], in [9], in [11], in assay [12] and in [13] was “inactive” throughout. Besides, the Potency result in assay [14] and in assay [15] was “inactive” throughout.
With `Nc1ccc(Cl)cc1`, the Potency result in assay [1], in assay [2], in assay [3], in [4], in assay [5] and in assay [6] was “inactive” throughout. Also, the Potency entry in [7], in [8], in assay [10], in [11], in [12] and in [13] was “inactive” each time. The Potency result in [14] and in assay [15] was “inactive” in each case. In assay [16], the max response was 3.79%. For the same molecule, the call in assay [17] was inactive.
